# Values joined by “and” are separate entries in the source; they are usually repeats but may differ in a detail not shown here. Equal values may be shown once. Records with an inconclusive call do not appear. For some assays here: Potency and affinity values are given separately. Active and inactive are the calls of the source.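 The calls were made as follows, unless noted: active = thallium flux through the channel raised or lowered by more than 3 SD from vehicle-only wells, actives on both sides; inactive = the rest.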
# Experiments:
# [1] = circadian clock period modulators, cell-based, LOPAC library, luminescence reporter (AID 2774; call rule not given here;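 also: values are relative to mean of DMSO wells on each plate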); details: circadian reporter cells, at 7 µM, actives lie on both sides
# [2] = tested on: Hepatitis C virus NS3 helicase; assay: HCV NS3 helicase inhibitors, primary screen, biochemical, fluorescence polarization, LOPAC1280 library (AID 687035; in the data active = inhibition above about 37%); details: Purified HCV NS3 helicase, Cy5-dT15 ssDNA binding fluorescence polarization; stronger effect = higher value; concentration not given here
# [3] = Cy5 fluorescence quenching or enhancement artefacts, artefact control for HCV NS3 helicase inhibitor project, biochemical, LOPAC1280 (AID 687037; call rule not given here); details: Cy5-DNA-NS3h complex fluorescence interference counterscreen
# [4] = growth inhibition of DIPG glioma cells, dose response, cell-based, JHH-DIPG-1, MIPE4.0, CellTiter-Glo, qHTS (AID 1347062; cut-off not given, nearly all actives have AC50 up to about 27 µM); details: JHH-DIPG-1 viability, CellTiter-Glo ATP luminescence
# [5] = phospholipid biosynthesis inhibitors in animal cells, primary screen, cell-based, LOPAC library, screen 4 (AID 1347384; call rule not given here); details: phospholipid biosynthesis inhibition screen, at 10 µM
# [6] = polyglutamine-triggered caspase-3 activation inhibitors, cell-based (AID 1583); details: polyglutamine-induced caspase-3 activation, cell assay; stronger effect = higher value;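 tested at 10 µM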
# [7] = suppressors of polyQ aggregation in yeast, 75Q-TubU reporter (AID 1593); details: Yeast 75Q polyglutamine aggregation reporter
# [8] = rescue of polyQ-huntingtin neuronal dysfunction in worms, whole organism, C. elegans mechanosensory neurons, N-terminal huntingtin (AID 1599); details: touch response, stronger effect = higher value
# [9] = inhibitors of mitochondrial cytochrome c release, biochemical, purified mitochondria (AID 1603); details: stronger effect = lower value;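 also: mouse liver mitochondria challenged with calcium chloride; signal normalized to the plate average as 100%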
# [10] = inhibitors of polyQ protein aggregation (AID 1604); details: polyglutamine-induced protein aggregation inhibition assay; stronger effect = higher value; tested at 2.5 µM
# [11] = enhancers of glutamate uptake in motor neurons, MN-1 cell line (AID 1612); details: MN-1 motor neuron cells, stronger effect = higher value;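 also: tested at 1 µM final; 0% = mean of DMSO vehicle wells on each plate; positive means more glutamate uptake than control and negative means less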
# [12] = suppressors of polyglutamine aggregation in yeast, 75Q-TubH (AID 1616); details: S. cerevisiae 75Q-TubH polyglutamine aggregation suppression; stronger effect = higher value
# [13] = hESC survival regulators, cell-based (AID 493140; call rule not given here;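 also: cells exposed to compounds for four days before counting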); details: human embryonic stem cell survival screen; stronger effect = higher value
# [14] = tested on: Neuropilin-2 / VEGF-C interaction (human); assay: inhibitors of NRP2–VEGF-C binding, biochemical, microplate binding format, z-score (AID 743281; call rule not given here); details: microplate NRP2/VEGF-C binding assay; stronger effect = lower value
# [15] = tested on: Aerobactin synthetase IucA (Klebsiella pneumoniae); assay: IucA aerobactin synthetase inhibitors, biochemical, Tocris library, absorbance (AID 1345561; call rule not given here;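 also: 100% = enzyme without compound and 0% = no enzyme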); details: purified IucA enzyme assay, absorbance (OD) read-out; stronger effect = lower value;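 tested at 8 µM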
# F380Y/beta1 = assay: modulators of BK channel variants, profiling panel, selectivity assay, cell-based, U2OS BacMam, thallium flux, beta subunits (AID 1259406); details: at 30 µM;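 also: initial slope of Thallos dye fluorescence rise after thallium is added; log ratio against the mean of 0.3% DMSO vehicle wells on the same plate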
# F380Y/beta4 = assay: as above; details: at 30 µM
# R275C/beta4 = assay: as above; details: at 30 µM
# R275C/Slo1WT/beta2 = assay: as above; details: at 30 µM
# [16] = modifiers of HSF1 nuclear foci, imaging, Selleck Cancer Library (AID 1347162; in the data active = plate-normalised HSF1 focus index below about 0.46); details: human cells, at 10 µM; SSMD: measured here: HSF1 foci SSMD mean; cell count: measured here: cell number; plate-normalised HSF1 focus index: stronger effect = lower value
compound,measurement,setting,value
O=c1ccc2ccc(O)c(O)c2o1,period change,[1],0.03 h (inactive)
same,inhibition,[2],0% (inactive)
same,fluorescence ratio (interference),[3],1.1 (inactive)
same,outcome,[4],inactive
same,outcome,[5],inactive
CC(C(=O)O)c1ccc(-c2ccccc2)c(F)c1 (stereo not drawn),inhibition,[6],20.8%
same,score,[7],0
same,rescue above control,[8],19
same,cytochrome c release ratio,[9],0.68
same,inhibition of aggregation,[10],29%
same,glutamate uptake change,[11],14.1%
same,aggregation suppression score,[12],0.00404
same,survival,[13],4.67 (inactive)
same,z-score,[14],-0.82 (inactive)
same,remaining activity,[15],123% (inactive)
same,outcome,[4],inactive
same,log fold change Tl+ flux,F380Y/beta1,0.0374 (inactive)
same,log fold change Tl+ flux,F380Y/beta4,0.0328 (inactive)
same,log fold change Tl+ flux,R275C/beta4,0.0279 (inactive)
same,log fold change Tl+ flux,R275C/Slo1WT/beta2,0.0126 (inactive)
CCCCC(=O)N(Cc1ccc(-c2ccccc2-c2nn[nH]n2)cc1)[C@H](C(=O)O)C(C)C,z-score,[14],-0.0697 (inactive)
same,log fold change Tl+ flux,F380Y/beta1,-0.0013 (inactive)
same,log fold change Tl+ flux,F380Y/beta4,-0.00671 (inactive)
same,log fold change Tl+ flux,R275C/beta4,0.0104 (inactive)
same,log fold change Tl+ flux,R275C/Slo1WT/beta2,0.0346 (inactive)
CCc1ccc(CCOc2ccc(CC3SC(=O)NC3=O)cc2)nc1 (stereo not drawn),z-score,[14],0.637 (inactive)
same,outcome,[4],inactive
same,SSMD,[16],-1.24
same,cell count,[16],7530
same,plate-normalised HSF1 focus index,[16],0.926 (inactive)
same,log fold change Tl+ flux,F380Y/beta1,0.0033 (inactive)
same,log fold change Tl+ flux,F380Y/beta4,0.017 (inactive)
same,log fold change Tl+ flux,R275C/beta4,-0.028 (inactive)
same,log fold change Tl+ flux,R275C/Slo1WT/beta2,-0.0116 (inactive)
COc1ccc(-c2cc(=O)c3c(OC)c(OC)c(OC)c(OC)c3o2)cc1OC,z-score,[14],0.248 (inactive)
same,log fold change Tl+ flux,F380Y/beta1,0.0362 (inactive)
same,log fold change Tl+ flux,F380Y/beta4,-0.0316 (inactive)
same,log fold change Tl+ flux,R275C/beta4,-0.242 (active)
same,log fold change Tl+ flux,R275C/Slo1WT/beta2,-0.0213 (inactive)
Cc1cccc(C)c1NC(=O)C1CCCCN1C (stereo not drawn),z-score,[14],-0.136 (inactive)
same,log fold change Tl+ flux,F380Y/beta1,0.0319 (inactive)
same,log fold change Tl+ flux,F380Y/beta4,0.00629 (inactive)
same,log fold change Tl+ flux,R275C/beta4,-0.0225 (inactive)
same,log fold change Tl+ flux,R275C/Slo1WT/beta2,-0.0173 (inactive)
C[N+]1(C)CCCC(OC(=O)C(O)(c2ccccc2)c2ccccc2)C1 (stereo not drawn),inhibition,[6],-22.1%
same,score,[7],1.26
same,rescue above control,[8],-3.59
same,cytochrome c release ratio,[9],1.17
same,inhibition of aggregation,[10],55%
same,glutamate uptake change,[11],-13.3%
same,aggregation suppression score,[12],1.44
same,survival,[13],8 (inactive)
same,log fold change Tl+ flux,F380Y/beta1,-0.0251 (inactive)
same,log fold change Tl+ flux,F380Y/beta4,0.0149 (inactive)
same,log fold change Tl+ flux,R275C/beta4,0.0435 (inactive)
same,log fold change Tl+ flux,R275C/Slo1WT/beta2,0.0306 (inactive)
CC(C)NCC(O)COc1ccc(CC(N)=O)cc1 (stereo not drawn),inhibition,[6],16.6%
same,score,[7],1.42
same,rescue above control,[8],-0.75
same,cytochrome c release ratio,[9],0.86
same,inhibition of aggregation,[10],-11.1%
same,glutamate uptake change,[11],-9.65%
same,aggregation suppression score,[12],1.39
same,period change,[1],0.015 h (inactive)
same,survival,[13],4.33 (inactive)
same,inhibition,[2],-1% (inactive)
same,fluorescence ratio (interference),[3],0.9 (inactive)
same,remaining activity,[15],121% (inactive)
same,outcome,[5],inactive
same,log fold change Tl+ flux,F380Y/beta1,0.000846 (inactive)
same,log fold change Tl+ flux,F380Y/beta4,0.0375 (inactive)
same,log fold change Tl+ flux,R275C/beta4,0.0424 (inactive)
same,log fold change Tl+ flux,R275C/Slo1WT/beta2,0.0165 (inactive)
CC(C)[N+]1(C)C2CCC1CC(OC(=O)C(CO)c1ccccc1)C2 (stereo not drawn),survival,[13],16.6 (inactive)
same,remaining activity,[15],98.6% (inactive)
same,log fold change Tl+ flux,F380Y/beta1,0.0263 (inactive)
same,log fold change Tl+ flux,F380Y/beta4,0.0435 (inactive)
same,log fold change Tl+ flux,R275C/beta4,0.0153 (inactive)
same,log fold change Tl+ flux,R275C/Slo1WT/beta2,-0.0119 (inactive)
CNCCC=C1c2ccccc2CCc2ccccc21,inhibition,[6],16.9%
same,score,[7],1.22
same,cytochrome c release ratio,[9],0.98
same,inhibition of aggregation,[10],72.7%
same,glutamate uptake change,[11],13.8%
same,aggregation suppression score,[12],1.32
same,period change,[1],0.025 h (inactive)
same,survival,[13],3.42 (inactive)
same,inhibition,[2],-5% (inactive)
same,fluorescence ratio (interference),[3],1 (inactive)
same,outcome,[5],inactive
same,log fold change Tl+ flux,F380Y/beta1,0.0784 (inactive)
same,log fold change Tl+ flux,F380Y/beta4,0.255 (active)
same,log fold change Tl+ flux,R275C/beta4,0.121 (inactive)
same,log fold change Tl+ flux,R275C/Slo1WT/beta2,-0.0571 (inactive)
COc1ccc2c3c1O[C@H]1C[C@@H](O)C=C[C@@]31CCN(C)C2,inhibition,[6],-3.14%
same,score,[7],1.34
same,rescue above control,[8],0.01
same,cytochrome c release ratio,[9],0.63
same,inhibition of aggregation,[10],91.6%
same,glutamate uptake change,[11],5.19%
same,aggregation suppression score,[12],1.04
same,survival,[13],11.9 (inactive)
same,z-score,[14],0.00606 (inactive)
same,remaining activity,[15],110% (inactive)
same,outcome,[4],inactive
CC1(C)SC2C(NC(=O)COc3ccccc3)C(=O)N2C1C(=O)O (stereo not drawn),log fold change Tl+ flux,F380Y/beta1,0.027 (inactive)
same,log fold change Tl+ flux,F380Y/beta4,-0.00549 (inactive)
same,log fold change Tl+ flux,R275C/beta4,0.0174 (inactive)
same,log fold change Tl+ flux,R275C/Slo1WT/beta2,0.0607 (inactive)
C#C[C@]1(O)CC[C@H]2[C@@H]3CCC4=CC(=O)CC[C@@H]4[C@H]3CC[C@@]21C,survival,[13],14.7 (inactive)
same,log fold change Tl+ flux,F380Y/beta1,0.0886 (inactive)
same,log fold change Tl+ flux,F380Y/beta4,0.0669 (inactive)
same,log fold change Tl+ flux,R275C/beta4,-0.0715 (inactive)
same,log fold change Tl+ flux,R275C/Slo1WT/beta2,-0.0385 (inactive)
CON=C(C(=O)NC1C(=O)N2C(C(=O)O)=C(COC(C)=O)CSC12)c1csc(N)n1 (stereo not drawn),log fold change Tl+ flux,F380Y/beta1,-0.0319 (inactive)
same,log fold change Tl+ flux,F380Y/beta4,0.0152 (inactive)
same,log fold change Tl+ flux,R275C/beta4,-0.0222 (inactive)
same,log fold change Tl+ flux,R275C/Slo1WT/beta2,-0.0319 (inactive)
CCCC1O[C@@H]2C[C@H]3[C@@H]4CCC5=CC(=O)C=C[C@]5(C)[C@H]4[C@@H](O)C[C@]3(C)[C@]2(C(=O)CO)O1 (stereo partly drawn),period change,[1],-0.26 h (inactive)
same,survival,[13],0.833 (inactive)
same,inhibition,[2],-5% (inactive)
same,fluorescence ratio (interference),[3],0.9 (inactive)
same,remaining activity,[15],98.4% (inactive) and 108% (inactive)
same,outcome,[5],inactive
same,log fold change Tl+ flux,F380Y/beta1,0.126 (active)
same,log fold change Tl+ flux,F380Y/beta4,0.0417 (inactive)
same,log fold change Tl+ flux,R275C/beta4,0.1 (inactive)
same,log fold change Tl+ flux,R275C/Slo1WT/beta2,-0.0145 (inactive)

# Reference: PubChem BioAssay
